HCV inh = inhibitors of hepatitis C virus infection; Huh7.5.1 HCVcc-Cre infection, luciferase reporter, 44 h; Potency, µM (top dose mostly 41.8 µM), without a hit: top-dose activity change, negative = inhibition, actives largely listed as inhibitors; hit rate 3.4% among 340,000; active = well fitted inhibition curve with a large enough effect; inconclusive = small, poorly fitted or top-dose-only effect, or another doubt; inactive = no such curve, though single readings can be large or run the other way; also: potency is read from the fitted curve at half-maximal effect
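After 44 h co-culture of compound, cells and HCVcc-Cre (~0.5 moi), substrate is added for 15 min at room temperature and luciferase measured over 15 sec. Cells were seeded at 1,000/well and pre-cultured 4 h.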
Lassa entry inh = Lassa virus entry inhibition | AID 540256 | Potency, µM (doses to about 37.9 µM), without a hit: at the top dose activity change, negative = inhibition, actives largely listed as inhibitors | Lassa virus pseudotype entry inhibition, cell reporter | hit rate 1.2% among 300,000; calls by dose curve; tested in HEK293 cells; also: potency is read from the fitted curve at half-maximal effect; nearly all actives have a fitted effect of over 50% in size
HCMV inh = inhibitors of human cytomegalovirus; hit rate 4.5% among 410,000; activity change, negative = inhibition, % at 57.5 µM; HFF cells, HCMV-luciferase reporter, 72 h; hits give low values; in the data active = activity change below about -60%; inconclusive = no clear call, values can overlap the other calls; inactive = above about -39%
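Inhibition of viral replication was scored as loss of reporter luminescence in HFFs infected with HCMV-luciferase (MOI 1 PFU/cell) for 72 h; compounds tested at 2 doses, normalized to buffer and Salinomycin controls.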
Marburg entry inh = Marburg virus entry inhibition. Marburg virus pseudotyped entry inhibition, cell reporter. Potency, µM (titrated, usually from 37.8 µM), without a hit: at the highest dose activity change, negative = inhibition, actives largely listed as inhibitors. hit rate 1.8% among 300,000. AID 540276; calls by dose curve; tested in HEK293 cells; also: potency is read from the fitted curve at half-maximal effect
FMDV inh = blocks foot and mouth disease virus; FMDV antiviral cell-based qHTS; hit rate 1.2% among 410,000; Potency, µM (doses to about 57.9 µM), for inactives: at the top dose activity change, negative = inhibition, usual class: inhibitors; calls by dose curve; tested in HEK293T cells; also: read-out not given here; potency is read from the fitted curve at half-maximal effect; nearly all actives have a fitted effect of over 45% in size
Starred values were filed as active, the others as inactive; ? = inconclusive; nt = no result shown; [ ] = another dose, or the depositor's remark. In the library only some 7.9% were active in any assay of this set; here they are far more common. % is scaled to controls: 0 for no effect and ±100 for the full control effect.

SMILES	HCV inh	Lassa entry inh	HCMV inh	Marburg entry inh	FMDV inh
O=C(CSc1ccc2c(c1)OCCO2)Nc1ccc(Br)cn1	?	0%	31	22%	-21%
O=C(CN(c1cccc(C(F)(F)F)c1)S(=O)(=O)c1ccc(Cl)c([N+](=O)[O-])c1)NCc1ccccc1	?	?	8	23µM*	-19%
Cc1cc(C)c(NC(=S)N2CCC(N(C)CC3CCCO3)CC2)c(C)c1 (stereo unspecified)	10%	11%	-72*	18%	-14%
CCOC(=O)N/N=C1\C[C@@H](O)[C@@H](O)[C@@H]2[C@@H]3C(=O)N(CC)C(=O)[C@@H]3CC[C@H]12	nt	nt	nt	8%[14.2 µM]	nt
Cc1cc(=O)[nH]c(N2CCOCC2)n1	5%	16%	-20	2%[46.1 µM]	-6%
Cc1cccc(NC(=O)CSCC(=O)Nc2ccccc2N2CCCCC2)c1	?	?	-38	11µM*	-18%
S=C(NCc1ccncc1)Nc1cccc(Cl)c1	7%	-10%	-17	?	11%
CCOc1ccc(NC(=O)c2cc3c(s2)-c2ccccc2OC3)cc1	nt	nt	-27	3%[46.1 µM]	-27%
CCOc1ccc(/C=N/NC(=O)c2cc3c(OC)cc(OC)c(OC)c3[nH]2)cc1	11µM*	nt	-3	nt	-17%
O=C(NCCCO)/C(=C/c1ccc(-c2cccc([N+](=O)[O-])c2)o1)NC(=O)c1ccccc1	-20%	1%	-25	?	-23%
CC1(C)C(c2ccccc2)=NC(c2ccc(Br)cc2)N1O (stereo unspecified)	14%	12%	-19	?	4µM*
O=C(c1ccccc1)c1ccc(Cn2cc(-c3ccccc3)nn2)cc1	1.4µM*	nt	?	nt	-6%
Cc1ccc2c(c1)N(C(=O)CCC(=O)NCc1ccccc1)CC(C)O2 (stereo unspecified)	-4%	nt	-31	nt	-2%
CCOc1ccc(CN2CCN(CC3=Cc4cccc(OC)c4OC3)CC2CCO)cc1 (stereo unspecified)	10µM*	nt	-34	nt	?
C[C@@H](C(=O)NC1CCN(Cc2ccccc2)CC1)N1C(=O)N2CCc3c([nH]c4ccccc34)[C@@]2(C)C1=O	7.9µM*	nt	-13	nt	?
COc1ccc(C(=O)Oc2c(CN3CCOCC3)cc(Cl)c3cccnc23)cc1OC	17%	nt	-22	0%	-6%
O=c1c2ccccc2[nH]c(=S)n1Cc1cccs1	10%	1%	-68*	8%	45%
CCC1CCCCN1C(=O)CSc1n[nH]c(N)n1 (stereo unspecified)	2%	0%[46.1 µM]	-17	3%[46.1 µM]	-2%
FC(F)(F)c1ccccc1Cc1c(-c2cccc(Br)c2)nc2c3ccccc3ccn12	nt	nt	29	nt	27%
Cc1cccc(Nc2nc(-c3sc(C)nc3C)cs2)c1	2.8µM*	?	22	?	?
O=C(c1ccc(Cl)c([N+](=O)[O-])c1)N(Cc1ccc(F)cc1)C1CCS(=O)(=O)C1 (stereo unspecified)	-16%	4%	-14	-15%	-12%
COc1ccc(OCCNC(=O)c2ccc3nc(C)c(N(C)C(=O)CCc4ccccc4)n3c2)cc1	nt	nt	-18	nt	-5%
O=C(c1ccco1)N1c2ccccc2Sc2ccccc21	15%	?	?	22µM*	?
CC(=O)c1sc(N)c(C(=O)OC(C)C)c1C	14µM*	?	127	-15%	14%
CN1CCN(C(=O)/C=C/c2cn(-c3ccccc3)nc2-c2ccc3c(c2)OCCO3)CC1	?	?	-11	21µM*	24%
SMILES	HCV inh	Lassa entry inh	HCMV inh	Marburg entry inh	FMDV inh
COc1ccc(-c2c([C@H]3[C@H]4C=CC[C@@H](C)[C@@H]4C(=O)N3Cc3ccccc3)ccc3ccccc23)cc1	7.1µM*	nt	?	nt	?
CC(C(=O)Nc1ccc(O)cc1)c1cccc(C(=O)c2ccccc2)c1 (stereo unspecified)	13µM*	?	-63*	?	?
CN(CCCNC(=O)c1cccn2c(=O)c3ccccc3nc12)Cc1ccccc1	11µM*	-6%	-19	?	?
CCC(Oc1ccccc1OC)C(=O)N1CC(=O)Nc2ccccc21 (stereo unspecified)	15%	-30%	-74*	1%[46.1 µM]	1%
CC1=C(C)Cc2c(nnn2-c2nc(C)nc3sc4c(c23)CCCC4)C1	nt	nt	nt	-5%	nt
ClC1CCCC(Cl)C1Cn1nnc(N2CCCC2)n1 (stereo unspecified)	nt	nt	nt	24%[46.1 µM]	nt
COC(CNC(=O)C(=O)Nc1cc2c3c(c1)CC(=O)N3CCC2)OC	8%	17%[46.1 µM]	-17	?	-3%
CCc1ccc(NC(=O)c2ccc(F)c(S(=O)(=O)N(C)C3CCCCC3)c2)cc1	nt	?	-98*	nt	?
CN(C)CCCN(Cc1cc2cc3c(cc2[nH]c1=O)OCO3)C(=S)Nc1ccccc1	?	?	41	?	-17%
O=C(Cc1c(F)cccc1Cl)N/N=C/c1cccs1	5%[8.37 µM]	5%[46.1 µM]	-75*	19%[46.1 µM]	46%
Cc1ccc2[nH]c(-c3ccc(Cl)cc3)c(C#N)c2c1	nt	nt	34	nt	nt
COC(=O)c1ccc(CSc2nnc(-c3c[nH]c4ccccc34)n2C)o1	12%	nt	-13	nt	-14%
NC(=S)N/N=C/c1cccc(O)c1O	?	?	-100*	?	24%
CCOc1cc(/C=C2\COc3ccccc3C2=O)cc(Br)c1OCC(=O)N(C)C	?	?	-39	?	10µM*
CCN(CC(O)CON=C1c2ccccc2-c2ccccc21)S(=O)(=O)c1ccc(Cl)cc1 (stereo unspecified)	10µM*	1%	-31	?	-28%
Cc1cc(C(C)(C)C)c(O)c(C(C)(C)C)c1	-7%	nt	-27	nt	-4%
CCOC(=O)N1CCN(c2ncnc3c2[nH]c2ccc(OC)cc23)CC1	-29%	?	?	10µM*	?
CCc1ccccc1NC(=O)CN1CCN(C(=O)CNC(=O)c2ccc(-c3ccccc3)cc2)CC1	11µM*	nt	-35	nt	?
COc1cc(OC)cc(C(=O)Nc2ccccc2-c2nnn(CC(=O)Nc3cc(C)on3)n2)c1	-22%	nt	-63*	-30%[46.1 µM]	?
Cc1cccc(Nc2nc(N)c([N+](=O)[O-])c(N3CCC(C)CC3)n2)c1	?	?	-38	?	25µM*
CCOc1ccccc1CNC(=O)c1ccc2c(c1)nc1n2CCCCC1	nt	5µM*	-68*	nt	19%
COc1ccc(CCNC(=O)c2cc3c(s2)-c2ccccc2OC3)cc1OC	nt	nt	?	-23%[46.1 µM]	?
Cc1nc(NC(=O)CC(C)C)sc1-c1csc(Nc2ccc(Cl)cc2)n1	7.1µM*	nt	-22	nt	-21%
CCOc1ccccc1NC(=O)C1CCN(C(=O)Cc2ccccc2)CC1	2.2µM*	?	-6	2%[46.1 µM]	-2%
